This passage reports activation results from PubChem BioAssay AID504408 (Broad Institute, 2011).

Hit rate of the full screen: of about 300,000 compounds, about 5,200 (1.7%) were called active. Only a selection was taken, and actives are over-represented in it overall. A number with no mark means an inactive call.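 Rule for the calls: active = mean replicate activation of at least 50% with a set share of replicates each reaching 50%; inconclusive = only one of those two conditions met; inactive = mean below 50% and too few replicates reaching it.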

The assay can be described thus: HSF-1 response element luciferase induction – NIH3T3-HGL cells, MG132 stress, luminescence, single point, primary screen (AID 504408).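 Note: 0% = median of the neutral control wells and 100% = twice that signal.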 The following applies: NIH3T3-HGL HSF-1 luciferase reporter, MG132, 8 h; at 9 µM; active compounds read high; 100% = twice DMSO control signal. For orientation: Reporter assays use an easily measured gene product as a stand-in for the process of interest.
As for `O=C(/C=C/c1ccc(Cl)cc1)Nc1ccc(Br)cn1`, the activation is 6.81%.

Regarding `COC(=O)c1sc(NC(=O)c2csc3c2CCCC3)nc1C`, the activation was 30.2%. For `COc1ccc(-c2cc(C(=O)n3cnc4ccccc43)c3ccccc3n2)cc1`, the activation is -1.65%. Turning to `Cc1nn(C)cc1/C=N/NC(=O)c1sc2ccccc2c1Cl`, the activation is 3.1%. `Cc1ccn2c(=O)nc(SCC(=O)NCc3ccc4c(c3)OCO4)nc2c1`: the activation is -9.78%. On to `O=C(O)c1cccc(S(=O)(=O)Nc2ccc(O)cc2Sc2nc3ccccc3s2)c1`, for which the activation is 1.08%. For the compound `CC1CCN(C(=S)c2ccc(-c3ccc(Cl)cc3Cl)o2)CC1`, the activation was 52% (active). Take `C/C(=N\NC(=S)Nc1ccc(C)cc1)c1cc2ccccc2o1`: the activation is 7.68%. Consider `CC(=O)N/C(=C\c1ccccc1)C(=O)OC(C)C(=O)N(C)c1ccccc1` (stereo not drawn), for which the activation is 2.37%. For the compound `COc1ccc(Cl)cc1C=CC=NNC(=O)c1ccncc1`, the activation was 5.04%. Take `CC(C)Oc1ccc(S(=O)(=O)N2CCOCC2)cc1NC(=O)C1CSC2(C)CCC(=O)N12` (stereo not drawn): the activation is 0.413%.

Turning to `Cc1cccc(C2C3=C(CCCC3=O)N=C3c4ccccc4C(=O)C32)c1` (stereo not drawn), the activation is 78.2% (active). Regarding `O=C(/C=C\NCC(=O)c1ccccc1)c1ccccc1`, the activation is 16.4%. On to `COc1ccc(C2=NN(c3ccccc3)C(c3cccs3)C2)cc1` (stereo not drawn), for which the activation was 50.9% (active).

Turning to `Cc1ccc(-c2csc(NC(=O)C3=COCCO3)n2)cc1C`, the activation was 31.4%. On to `Cc1ccc(S(=O)(=O)N(C)c2ccc(OCC(=O)OCC(=O)N(CC#N)c3ccccc3)cc2)cc1`, for which the activation was 7.96%. With `COc1ccccc1-n1ccnc(SCC(=O)NC2CCCCC2)c1=O`, the activation was -0.123%.

Turning to `CC(=O)c1sc(N/N=C/c2ccc(C(C)C)cc2)nc1C`, the activation is 59.6% (active). As for `CSc1ccc(/C=C2\NC(=O)NC2=O)cc1`, the activation is 20.8%. The figure for `CCc1noc(C)c1C(=O)Nc1nc(-c2ccccc2)cs1` is 6.16%. `COc1ccc(/C=N/NC(=O)c2cc(-c3cccc(C)c3)nc3ccccc23)cc1O`: the activation was 11.4%. As to `Cc1ccc(C)c(OCCC(=O)Nc2cccc(S(=O)(=O)N3CCCC3)c2)c1`, the activation was -4.4%. On to `Clc1ccc(COn2c(-c3ccc(Cl)cc3Cl)nc3ncccc32)cc1`, for which the activation is -4.74%.

Regarding `N#C/C(=C(\O)C(F)(F)F)c1nnc2n1CCCCC2`, the activation is 55.4% (active). Regarding `Cc1nc2ccccc2c(=O)n1Cc1ccc([N+](=O)[O-])cc1`, the activation is 7.48%. Take `COc1cccc(N2CC(NS(=O)(=O)c3ccc(Cl)cc3)CC2=O)c1` (stereo not drawn): the activation is 11.2%. As for `O=C(NCc1ccccn1)Nc1ccc(Cl)cc1`, the figure is -2.45%; as for `Cc1cc(NC(=O)c2ccccc2C)no1`, 26.1%; as for `Cc1ccc(NNC(=O)c2c(F)cccc2Cl)cc1Cl`, 0.438%. With `Cc1cc(C)nc(S/C=C/C(=O)c2ccccc2)n1`, the activation was 111% (active).

On to `COc1ccccc1NS(=O)(=O)c1ccc(C)c(C(=O)NCC(c2ccco2)N(C)C)c1` (stereo not drawn), for which the activation is -1.37%. As for `COc1ccc(NC(=O)CCC(=O)N2CCN(S(=O)(=O)c3ccc(C)cc3)CC2)c(OC)c1`, the figure is -9.72%; as for `CC(=O)c1sc(N/N=C\c2ccc(C)cc2)nc1C`, 38.3%. With `Clc1ccc2nc(CSc3ccccc3)cn2c1`, the activation is 70.2% (active). In the case of `CC(C)CN(C(=O)COC(=O)c1ccc(Cl)c(N)c1)c1c(N)n(Cc2ccccc2)c(=O)[nH]c1=O`, the activation was -19.5%. `Cc1nn(-c2ccccc2)c2sc(C(=O)N(Cc3ccco3)C(C)C(=O)NC(C)(C)C)cc12` (stereo not drawn): the activation is 91.4% (active). `S=C(NCc1ccc(Cl)cc1)NC1CCCCC1`: the activation was 18.1%.

Turning to `COc1cccc(/C=C/C(=O)OCC(=O)N2CCCc3ccccc32)c1`, the activation was -15.2%. On to `O=C(c1ccc[nH]c1=S)N1CCN(S(=O)(=O)c2ccc(Br)cc2Cl)CC1`, for which the activation is 58% (active). For `COc1ccc(C(CNC(=O)c2cccc(NS(=O)(=O)c3ccc(C)c(F)c3)c2)N2CCCC2)cc1` (stereo not drawn), the activation is -2.57%. For the compound `Cc1ccc(-n2cc3ccc([N+](=O)[O-])cc3n2)cc1`, the activation is 59.2% (active). `O=C(NCCC1CCCCN1S(=O)(=O)c1cccs1)C(=O)Nc1ccc(F)cc1F` (stereo not drawn): the activation is -7.29%. The figure for `O=C(Nc1ccc(Br)cn1)c1ccc([N+](=O)[O-])o1` is 131% (active); for `COc1ccc(OCCCON2C(=O)c3ccccc3C2=O)cc1` it is 3.41%. For the compound `CC(=O)Nc1ccc(NC(=O)C(C)OC(=O)C2CC(=O)N(CCc3ccccc3)C2)cc1` (stereo not drawn), the activation was -21.8%. For the compound `O=C(O)CN1CCN(C(c2ccccc2)c2ccccc2)CC1`, the activation is -26.6%. The figure for `Cc1cc([N+](=O)[O-])ccc1NC(=O)C1CCCO1` (stereo not drawn) is 0.502%; for `O=C(CSc1cccc2cccnc12)N/N=C/c1cccnc1` it is 161% (active); for `CC(C)C(=O)Nc1cccc(NC(=O)c2ccc([N+](=O)[O-])cc2Cl)c1` it is 32.5%. The figure for `CC(Sc1nn(-c2ccc(Cl)cc2)c(=S)s1)C(=O)NCC1CCCO1` (stereo not drawn) is 3.22%; for `c1ccc(-c2c[nH]c(-c3ccccc3)c2)cc1` it is -83.8%; for `Cc1ccn2c(=O)nc(SCC(=O)NCc3ccc(F)cc3)nc2c1` it is 16.8%. As for `CN(CC(=O)NNC(=O)CNC(=O)c1ccccc1Cl)S(=O)(=O)c1ccc(Cl)cc1`, the activation is -6.99%. Consider `COC(=O)c1sccc1NC(=O)COc1ccc(Cl)cc1`, for which the activation was 65.1% (active).

As for `O=S(=O)(Nc1cccc(-c2ccc(N3CCOCC3)nn2)c1)c1ccc(Cl)c(Cl)c1`, the activation is 5.14%. In the case of `COc1ccc(/C=C(\C#N)C(=O)OCC(=O)N(C)C2CCS(=O)(=O)C2)cc1` (stereo not drawn), the activation was -4.8%. For `CCOC(=O)c1c(NC(=O)CN2C(=O)NC3(CCC(C)CC3)C2=O)sc(C)c1CC` (stereo not drawn), the activation is 2.47%. On to `CCOC(=O)N1CCN(C(=O)CNC(=O)Cc2ccc(Cl)cc2)CC1`, for which the activation was 9.04%.

For `CC1(c2ccc(Cl)cc2Cl)NC(=O)N(CC(=O)Nc2cccnc2Cl)C1=O` (stereo not drawn), the activation is -7.46%. For `CCOc1ccc(NS(=O)(=O)c2ccc(C(=O)NCC(c3ccccc3OC)N3CCCC3)cc2)cc1` (stereo not drawn), the activation is -2.02%. Consider `Cc1cc(C)c(-c2c(O)c3ccccc3n(C)c2=O)c(C)c1`, for which the activation is -9.47%. With `Cc1ccc(/C=C/C(=O)Nc2cc(S(=O)(=O)N3CCCCCC3)ccc2OCC(F)(F)F)o1`, the activation was 2.76%. For `O=C(Nc1ncccc1O)c1ccc(S(=O)(=O)N2CCCC2)cc1`, the activation was 2.49%.

In the case of `COc1ccc(C(=NN)c2ccc(OC)cc2)cc1`, the activation is 29.3%. `Cc1ccc(O)c(NC(=O)c2cc(-c3ccco3)on2)c1`: the activation is 113% (active). In the case of `O=C(COc1ccc(Cl)cc1)Nc1ccccc1CO`, the activation was 3.44%.

On to `Cc1ccc(S(=O)(=O)N(CC(=O)N2CCc3ccccc3C2)c2cccc(Cl)c2)cc1`, for which the activation was 13%. Take `O=C(NCCS(=O)(=O)NCc1ccc(Cl)cc1)c1ccccc1`: the activation is 8.69%. Regarding `Cc1ccc(-c2nn(-c3ccc(F)cc3)cc2C(=O)NCC(c2cccs2)N2CCOCC2)cc1` (stereo not drawn), the activation is -1.83%.

Take `C1=C(CCNc2ncnc3c2cnn3-c2ccccc2)CCCC1`: the activation is 61.4% (active). For `Cc1ccc(S(=O)(=O)N2CCN(C(=O)c3ccc(-n4cncn4)c([N+](=O)[O-])c3)CC2)cc1`, the activation is -21.4%. As for `O=C(Nc1ccc(F)c([N+](=O)[O-])c1)C1CCCO1` (stereo not drawn), the figure is 9.04%. Take `O=C(/C=C/c1ccc2c(c1)OCO2)NCc1cn2cc(Cl)ccc2n1`: the activation is 1.53%.

For `CCN(Cc1ccccc1)S(=O)(=O)c1cc2c3c(c1)CCN3C(=O)CC2`, the activation is 23.7%. Regarding `O=[N+]([O-])c1ccccc1/C=C/CN1CCC(O)CC1`, the activation was -18.5%. `CN1CCN(C2Cc3ccc(Cl)cc3Sc3ccc(F)cc32)CC1` (stereo not drawn): the activation is -3.39%. Regarding `COCn1c(COc2ccccc2)nc2ccccc21`, the activation is 23.9%. The figure for `Cc1n[nH]c(=O)c2c(NC(=O)COC(=O)c3ncc(Cl)c(Cl)c3Cl)oc(C)c12` is -1.88%. With `Cc1cc(NC(=O)CSCc2ccccc2C)no1`, the activation was 56.3% (active).

As for `O=C(c1ccc(Cl)cc1)c1cnc(Nc2ccccc2)s1`, the activation is 34.7%. For the compound `CCC(=O)Nc1ccc(C(=O)Nc2cc(C)on2)cc1`, the activation was 11.5%. As for `CC1(c2ccccc2)NC(=O)N(CC(=O)Nc2cc(Cl)ccc2N2CCOCC2)C1=O` (stereo not drawn), the activation is -13.3%.

Regarding `COc1cccc(NC(=S)NCc2ccco2)c1`, the activation was 19.7%.

For `CCc1ccc(C(=O)NNC(=O)C2CCN(c3ncnc4sc(C)c(C)c34)CC2)cc1`, the activation was -1.58%. As for `CCn1c(COc2ccccc2)nnc1SCC(=O)NCc1ccco1`, the figure is -12.7%.

On to `Cc1cc(O)c(Sc2ccccc2)c(=O)o1`, for which the activation was -2.42%. As for `COc1cccc(COC(=O)C2CCN(S(=O)(=O)c3ccc(Cl)cc3)CC2)c1OC`, the figure is -0.23%. As for `CCCCC(=O)N/N=C(\C)CC(=O)Nc1cc(Cl)ccc1OC`, the figure is 72.1% (active); as for `N/C(Cc1ccc([N+](=O)[O-])cc1)=N\OC(=O)C1CCCCC1`, -5.43%. Take `COc1ccc(C2=NN(C(C)=O)C(c3ccccc3)C2)cc1` (stereo not drawn): the activation is 21.6%. As to `COC(=O)c1cc(NC(=O)Cc2ccccc2[N+](=O)[O-])ccc1Cl`, the activation was -11.7%. Turning to `CCN(C(=O)COC(=O)c1sccc1C)c1c(N)n(Cc2ccccc2)c(=O)[nH]c1=O`, the activation is -3.51%. As for `CS(=O)(=O)c1ccc(Cl)c(NC(=O)COC(=O)c2ncc(Cl)c(Cl)c2Cl)c1`, the activation was 2.63%.
